# Test results as given in the supplement of paper PMC13380429.
# A number with no mark means an inactive call.
# Tested on: Vero E6 infected with SARS-CoV-2
# Test: inhibition of SARS-CoV-2 cytopathic effect; higher = more antiviral protection, active = above 15
# Settings: 48 h
SMILES,inhibition of SARS-CoV-2 cytopathic effect (1 nM) [%],inhibition of SARS-CoV-2 cytopathic effect (8.33 nM) [%],inhibition of SARS-CoV-2 cytopathic effect (100 nM) [%],inhibition of SARS-CoV-2 cytopathic effect (833.33 nM) [%],inhibition of SARS-CoV-2 cytopathic effect (10000 nM)
C[C@]12C=CC(=O)C=C1CC[C@@H]1[C@@H]2[C@@H](O)C[C@@]2(C)[C@H]1CC[C@]2(O)C(=O)COC(=O)CCC(=O)O [prednisolone-hemisuccinate],-1.49,0.74,3.44,3.76,1.85%
NCC1CC(=O)N(Cc2ccccc2)C1 (stereo not given) [nebracetam],2.53,1.25,1.38,1.16,0.26%
C[C@H]1C[C@@H]2[C@H]([C@@H](O)C[C@@]3(C)[C@H]2CC[C@]3(O)C(=O)CO)[C@@]2(C)C=CC(=O)C=C12 [methylprednisolone],0.61,3.49,-1.8,0.94,0.36%
COc1ccc(N(C)c2nc(C)nc3ccccc23)cc1 [verubulin],0.84,2.34,-2.32,2.89,2.5%
Nc1ncnc2c1c(-c1cccc(OCc3ccccc3)c1)cn2C1CC(CN2CCCC2)C1 (stereo in doubt),-0.48,0.04,1.98,0.14,27.9% (active)
COc1ccc(CCNCc2ccc(OCc3ccc(Cl)nc3)c(OC)c2)cc1OC,-1.43,0.63,-0.05,-1.6,-2.68%
O=C(O)c1c2ccccc2cc2ccccc12 [9-anthracenecarboxylic-acid],-4.6,2.11,0.63,1.03,-2.02%
Cc1ccc(S(=O)(=O)NC(=O)NN2CCCCCC2)cc1 [tolazamide],1.07,-0.36,0.85,1.43,2.51%
O=C(Cn1ccnc1[N+](=O)[O-])NCc1ccccc1 [benznidazole],-0.15,-0.69,-2.08,-0.42,0.58%
N=C(N)Nc1ccc(Cl)cc1 [4-chlorophenylguanidine],0.9,1.22,0.63,-0.99,0.95%
CC(C)=CCC/C(C)=C/CNCCNC1C2CC3CC(C2)CC1C3 (stereo not given),0.6,0.09,1.62,1.05,0.17%
CO/N=C(\C(=O)N[C@@H]1C(=O)N2C(C(=O)OCOC(=O)C(C)(C)C)=C(C)CS[C@H]12)c1csc(N)n1 [cefetamet-pivoxil],-1.77,-0.88,-2.82,-0.78,-2.04%
O=C(O)Cc1ccc2c(c1)C(=O)c1ccccc1CO2 [isoxepac],-4.41,-3.03,-6.78,-4.01,0.02%
COc1cc(N)c(Cl)cc1C(=O)OCCN1CCCCC1,2.34,2.09,1.8,1.01,2.59%
CCOP(=S)(OCC)Oc1ccc2c(C)c(Cl)c(=O)oc2c1 [coumophos],-3.33,0.82,0.18,-2.21,-0.05%
COc1ccc(-c2cc(=O)c3c(O)c(OC)c(O)cc3o2)cc1OC [eupatilin],1.23,-0.46,0.38,1.92,2.58%
C=CCN1CCc2cc(O)c(O)cc2[C@H](c2ccccc2)C1,1.44,0.58,0.35,0.44,-2.9%
CCn1c(=O)[nH]c2cc(Cl)c(Cl)cc21,0.36,1.8,0.73,-2.68,-2.08%
COc1ccc(CCO[C@@H]2CCCC[C@H]2N2CC[C@@H](O)C2)cc1OC [vernakalant],-0.46,0.39,-0.75,1.67,-1.63%
CC(C)Oc1cccc(CC(=O)N2CCC[C@](CC[N+]34CCC(c5ccccc5)(CC3)CC4)(c3ccc(Cl)c(Cl)c3)C2)c1,1.67,0.54,0.54,4.46,1.59%

SMILES,inhibition of SARS-CoV-2 cytopathic effect (1 nM) [%],inhibition of SARS-CoV-2 cytopathic effect (8.33 nM) [%],inhibition of SARS-CoV-2 cytopathic effect (100 nM) [%],inhibition of SARS-CoV-2 cytopathic effect (833.33 nM) [%],inhibition of SARS-CoV-2 cytopathic effect (10000 nM)
c1cc(-c2cnn3cc(-c4ccc(OCCN5CCCCC5)cc4)cnc23)ccn1 [dorsomorphin],-2.38,-0.08,2.59,-0.64,-2.57%
Nc1c(CC(=O)O)cccc1C(=O)c1ccc(Br)cc1 [bromfenac],-1.88,0.84,-0.8,-0.93,-0.48%
C=C[C@H]1CN2CC[C@H]1C[C@H]2[C@H](O)c1ccnc2ccccc12 [cinchonidine],-0.165,2.44,2.67,3.6,2.49%
NCC(=O)CCC(=O)O [5-aminolevulinic-acid],1.18,1.35,-3.53,-0.73,0.28%
OCCCNc1cc(-c2ccnc(Nc3cccc(Cl)c3)n2)ccn1,1.32,-0.77,1.6,-16.6,11.2%
Cc1ccccc1/N=N/c1ccc(NC(=O)c2ccnn2C)c(C)c1,-1.46,0.89,1.16,2.03,0.48%
O=c1[nH]c2cc(C(F)(F)F)c(N3CCOCC3)cc2n(CP(=O)(O)O)c1=O,0.45,0.83,-1.59,1.35,-2.92%
O=C(O)c1ccc(O)c2ncccc12,0.11,1.32,1.3,3.02,1.28%
CN(C)C/C=C/C(=O)Nc1ccc(C(=O)Nc2cccc(Nc3ncc(Cl)c(-c4c[nH]c5ccccc45)n3)c2)cc1,-0.79,-1.41,-1.48,-2.92,-8.5%
Nc1ncnc2[nH]nc(Nc3ccc(F)cc3)c12,-2.32,-2.2,-2.66,-0.59,-5.26%
CC1CC(OC(=O)C(O)c2ccccc2)CC(C)(C)N1C (stereo not given) [eucatropine],0.81,3.45,1.74,0.69,0%
c1coc(-c2nnc3sc(C4CCCCC4)nn23)c1 [cardionogen-1],-0.83,-0.13,0.69,-1.37,-1.68%
FC(F)(F)c1ccc(CNc2ccc(Cc3c[nH]c4ncc(Cl)cc34)cn2)cn1 [pexidartinib],0.78,3.65,0.98,0.96,11.6%
CC(C)[C@@H](CS(=O)(=O)C(C)C)N1C(=O)[C@@](C)(CC(=O)O)C[C@H](c2cccc(Cl)c2)[C@H]1c1ccc(Cl)cc1,2.3,3.7,3.54,4.65,4.3%
C[C@@H]1CC[C@@]2(NC1)O[C@H]1C[C@H]3[C@@H]4CC=C5C[C@@H](O[C@@H]6O[C@H](CO)[C@@H](O[C@@H]7O[C@@H](C)[C@H](O)[C@@H](O)[C@H]7O)[C@H](O)[C@H]6O[C@@H]6O[C@@H](C)[C@H](O)[C@@H](O)[C@H]6O)CC[C@]5(C)[C@H]4CC[C@]3(C)[C@H]1[C@@H]2C [solamargine],-1.13,-0.16,0.07,-3.82,-15.1%
Cc1n[nH]c(C)c1Cc1sc2c(c1C(=O)N1C[C@H](O)CO1)c(=O)n(C)c(=O)n2CC(C)C,1.42,3.88,0.66,1.3,1.69%
CC(C)Oc1ccc(-c2nn([C@@H](C)c3oc4ccc(F)cc4c(=O)c3-c3cccc(F)c3)c3ncnc(N)c23)cc1F,1.54,2.74,0.14,0.53,-3.52%
C=C1/C(=C\C=C2/CCC[C@]3(C)[C@@H]([C@H](C)/C=C/[C@H](C)C(C)(C)O)CC[C@@H]23)C[C@@H](O)C[C@@H]1O [ercalcitriol],-1.77,0.83,-0.6,2.88,3.34%
COc1cc(NS(C)(=O)=O)ccc1Nc1c2ccccc2nc2ccccc12 [amsacrine],-2.31,1.72,-0.21,-6.01,-5.76%
